From PubChem BioAssay AID797 (University of Pittsburgh Molecular Library Screening Center, 2007)
Among all 200,000 compounds or so, about 110 (0.055%) were called active. The entries come from a sample that favours actives as a whole. Unmarked numbers belong to inactive results. Rule as the data show it: active = inhibition above about 50%; inactive = the rest. Where a SMILES comes first, the peptide text is derived from it. [ ]: non-standard residue; d: D form. ξ: configuration not given here. ξM = CSCCC(N)C(=O)O

These compounds were tested against Serine/threonine-protein kinase D1 (Homo sapiens) (UniProt Q15139) (assay: inhibitors of human PKD1 kinase, biochemical, fluorescence polarization (AID 797)). Settings: PKD1 kinase fluorescence polarization assay; hits give high values; concentration not given here.
Chain of Serine/threonine-protein kinase D1 (Homo sapiens) (Q15139 whole entry, looked up): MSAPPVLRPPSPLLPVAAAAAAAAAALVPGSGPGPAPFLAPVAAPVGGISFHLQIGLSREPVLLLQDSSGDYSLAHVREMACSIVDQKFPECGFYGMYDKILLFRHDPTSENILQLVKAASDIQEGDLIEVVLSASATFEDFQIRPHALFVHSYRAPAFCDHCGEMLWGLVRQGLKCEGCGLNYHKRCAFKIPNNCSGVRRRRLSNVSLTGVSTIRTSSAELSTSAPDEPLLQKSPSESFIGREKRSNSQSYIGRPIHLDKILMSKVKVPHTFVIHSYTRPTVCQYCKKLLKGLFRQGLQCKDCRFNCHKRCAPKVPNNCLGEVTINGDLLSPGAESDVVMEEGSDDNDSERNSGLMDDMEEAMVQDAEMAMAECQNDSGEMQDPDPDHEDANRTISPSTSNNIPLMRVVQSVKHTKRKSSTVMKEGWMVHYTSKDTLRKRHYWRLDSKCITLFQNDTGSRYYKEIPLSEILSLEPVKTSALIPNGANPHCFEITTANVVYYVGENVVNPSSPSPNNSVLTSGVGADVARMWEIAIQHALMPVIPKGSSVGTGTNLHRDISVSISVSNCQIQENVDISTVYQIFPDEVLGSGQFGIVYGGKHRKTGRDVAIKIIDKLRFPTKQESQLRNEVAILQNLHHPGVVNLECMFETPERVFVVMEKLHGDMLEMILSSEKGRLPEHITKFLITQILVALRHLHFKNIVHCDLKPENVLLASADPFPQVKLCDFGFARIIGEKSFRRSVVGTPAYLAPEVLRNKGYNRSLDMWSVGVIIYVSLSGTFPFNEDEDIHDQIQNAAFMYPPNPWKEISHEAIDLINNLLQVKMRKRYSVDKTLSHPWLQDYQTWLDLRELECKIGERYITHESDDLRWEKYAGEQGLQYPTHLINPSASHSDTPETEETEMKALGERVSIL

Row | Compound | inhibition [%]
1 | O=C(Cc1cccs1)Nc1cccc(-c2nc3ccccc3[nH]2)c1 | -1.91
2 | CCCCC(=O)Nc1ccc(C(=O)Nc2cc(C(F)(F)F)ccc2Cl)cc1 | -1.39
3 | Cc1noc(C)c1S(=O)(=O)N1CCCC(C(=O)Nc2nccs2)C1 (centres undefined) | -0.06
4 | OC(CNCc1ccc(Cl)c(Cl)c1)c1ccccc1 (centres undefined) | -3.03
5 | Cc1cc(C)c(C#N)c(SCC(=O)NN2CC(=O)N(c3ccccc3F)CC2=O)n1 | -3.74
6 | CC1CCN(c2ccc(C(=O)NCc3ccc4c(c3)OCO4)cc2[N+](=O)[O-])CC1 | 0.75
7 | Cc1ccc(NC(=O)Nc2nnc(-c3ccncc3)s2)cc1 | 2.87
8 | COc1cccc2cc(/C(C)=N/NC(=O)c3ccco3)oc12 | 5.6
9 | CCN1/C(=C\c2ccc3ccccc3[n+]2CC)Sc2cc(C)ccc21 | -5.46
10 | CN1CCN(C(=O)C2=C[C@H](c3ccc4c(c3)OCO4)C[C@H](OCc3ccc(CO)cc3)O2)CC1 | -5.9
11 | Cc1scc(C(=O)NNC(=S)NCc2ccccc2)c1C | -7.68
12 | COc1cc(OC)c(C(=O)OC(C)C(=O)Nc2cc(C(F)(F)F)ccc2Cl)cc1OC (centres undefined) | 8.47
13 | C=CCn1cc(-c2cccc(C(F)(F)F)c2)cc(C#N)c1=O | 7.22
14 | O=C(Nc1nnc(C2COc3ccccc3O2)o1)c1ccc(F)cc1 (centres undefined) | -1.94
15 | Brc1c(CSc2nncc3ccccc23)nc2ccccn12 | 7.29
16 | Cc1cccc(NC(=O)c2nnn(-c3cccc(C(F)(F)F)c3)c2N)c1 | -0.25
17 | Cc1ccccc1NS(=O)(=O)CCCCC(Cl)(Cl)Cl | -2.05
18 | Cc1onc(C(=O)NCc2ccc(F)cc2)c1[N+](=O)[O-] | 0.1
19 | c1ccc(-c2csc(N3CCc4ccccc4C3)n2)cc1 | -5.96
20 | O=C(CN1CCOCC1)Nc1c(Cl)cc(Cl)cc1Cl | -2.42
21 | O=C(COc1nc2ccccc2nc1N1CCOCC1)NCC(F)(F)F | -0.08
22 | CCC(=O)NC(=S)Nc1ccc(NC(=O)c2ccco2)c(Cl)c1 | -0.32
23 | CN(C)CCCNC(=O)/C=C/c1ccc(OCc2c(F)cccc2Cl)cc1 | -5.92
24 | CSc1cccc(NC(=S)N(Cc2ccccc2)Cc2ccccn2)c1 | -9.2
25 | Cc1cc(N2CCN(C)CC2)nc2ccc(NC(=S)N3CCOCC3)cc12 | -7.15
26 | CCN(CC(=O)Nc1ccccc1OC)C(=O)Cn1cnc2ccccc2c1=O | 7.55
27 | O=C(OC1CCOC1=O)c1cccc(S(=O)(=O)Nc2ccc(F)cc2)c1 (centres undefined) | 1.98

Row | Compound | inhibition [%]
28 | N=C1C(c2nc3ccccc3s2)=C(O)CN1NC(=O)c1ccc([N+](=O)[O-])cc1 | -8.3
29 | CCOC(=O)Cc1ncccc1C(=O)Nc1ccc(OC(F)(F)F)cc1 | -0.72
30 | CCc1cc(C(N)=O)c(NC(=O)c2ccc(OC)cc2)s1 | -8.2
31 | Cc1ccc2nsnc2c1NC(=O)c1ccccc1[N+](=O)[O-] | -3.06
32 | O=C(CSc1ccc(-c2ccc(F)cc2)nn1)Nc1ccc2c(c1)OCCO2 | -0.29
33 | COC(=O)CNC(=O)C(CCSC)NC(C)=O (centres undefined) (Ac-[ξM]-Gly-OMe) | 9.67
34 | Cc1cc(N/N=C/c2ccccc2F)c2ccccc2n1 | 4.69
35 | O=C(NN1C(=O)C2C3C=CC(O3)C2C1=O)c1ccccc1 (centres undefined) | -7.27
36 | O=C(NN1C(=O)C2C3C=CC(O3)C2C1=O)c1ccncc1 (centres undefined) | -9.52
37 | Cc1ccc(NC(=O)Cn2c(=O)n(CCC(=O)NC3CCN(Cc4ccccc4)CC3)c(=O)c3ccccc32)cc1 | 0.69
38 | CCCCSc1nc2ccccc2[nH]1 | -6.36
39 | CCN(CC)CCOCCOc1ccc(Cl)c2ccccc12 | -3.28
40 | O=C(O)CC(SCC(=O)Nc1ccc(Br)cc1)C(=O)O (centres undefined) | -6.53
41 | Cc1c(C(=O)NCCN2C(=O)S/C(=C\c3cccs3)C2=O)cccc1[N+](=O)[O-] | 8.76
42 | O=C(NCCN1CCOCC1)Nc1cccc(Cl)c1 | -8.08
43 | O=C(CC1NCCc2ccccc21)Nc1cccc(Cl)c1 (centres undefined) | -4.65
44 | O=C(N/N=C/c1cccc([N+](=O)[O-])c1)C1CC(=O)N(c2ccc(Br)cc2)C1 (centres undefined) | 0.4
45 | CCCCCC1CCC(c2nnc(SCC(C)=O)o2)CC1 (centres undefined) | -8
46 | C=CCNC(=S)N1CCN(CCN=Cc2c(C)[nH]n(-c3ccc([N+](=O)[O-])cc3)c2=O)CC1 | -2.35
47 | COc1cccc(C2SCC(=O)N2c2cccc(C)c2)c1OC (centres undefined) | -7.34
48 | COc1c(C)cc(C(=O)C2CCCN(S(=O)(=O)c3c(C)noc3C)C2)cc1C (centres undefined) | 11.5
49 | CCCCCCNCCn1cnc2c(N)ncnc21 | 6.16
50 | CN1CCN(c2ccc(S(=O)(=O)N3CCCCC3)cc2NC(=O)Cc2ccccc2F)CC1 | -6.13
51 | CC(C)NC(=S)Nc1cccc2cnccc12 | -7.44
52 | COC(=O)NNC(=O)C1CCC(C)CC1 (centres undefined) | -3.54
53 | CC(C)(C)c1nnc(N/N=C/c2ccc(O)cc2)n(N)c1=O | -3.71
54 | CCCn1c(NC(=O)C23CC4CC(CC(O)(C4)C2)C3)nc2ccccc21 | -0.11
